# Experimental data from PubChem BioAssay (EPA / NIEHS).
# Inconclusive results are not listed. Activity calls are given as the source filed them. How the source made its calls, unless noted: active means hit-call score of the fitted dose curve at least 0.9, where 1 is the maximum; inactive means score below 0.9.
# Experiments:
# [1] = read-out: Monocyte Chemoattractant Protein-1 (MCP1), CCL2 (gene 6347); test: BSK_LPS_MCP1: BioMAP Diversity Plus: LPS Assay for Monocyte Chemoattractant Protein-1 (MCP1) Biomarker Activity (AID 2283081); conditions: primary human HUVEC with PBMC; actives raise or lower the signal;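 on AC50: co-culture stimulated with LPS; secreted MCP-1 protein quantified by ELISA in culture supernatant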
# Method in brief: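 Values derive from bidirectional fitting against DMSO of ELISA-measured MCP-1 in a human primary endothelial and mononuclear cell co-culture, 24 h after chemical addition under LPS activation.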
# [2] = BSK_LPS_PGE2: BioMAP Diversity Plus: LPS Assay for Prostaglandin E2 (PGE2) Biomarker Activity (AID 2283082); conditions: primary human HUVEC with PBMC; actives raise or lower the signal;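 on AC50: secreted prostaglandin E2 measured by ELISA in LPS-stimulated co-culture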
# Method in brief: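 LPS-activated HUVEC/PBMC co-culture; cmpd dosed, 24 h; PGE2 by ELISA; bidirectional fit vs DMSO; SRB (0.1%, TCA-fixed, 560 nm) in parallel plates for overt cytotox.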
# [3] = read-out: Macrophage colony-stimulating factor (MCSF), CSF1 (gene 1435); test: BSK_LPS_MCSF: BioMAP Diversity Plus: LPS Assay for Macrophage colony-stimulating factor (MCSF) Biomarker Activity (AID 2283083); conditions: primary human HUVEC with PBMC; actives raise or lower the signal
# Method in brief: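 Bidirectional fit versus DMSO of ELISA-measured M-CSF in co-cultured human umbilical vein endothelial cells and PBMC, sampled 24 h after dosing.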
# [4] = read-out: Tissue Factor, F3 (gene 2152); test: BSK_LPS_TissueFactor: BioMAP Diversity Plus: LPS Assay for Tissue Factor Biomarker Activity (AID 2283084); conditions: primary human HUVEC with PBMC; actives raise or lower the signal
# Method in brief: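 Read-out: CD142 ELISA, 24 h. System: LPS-driven human endothelial/PBMC co-culture. Analysis: up- or down-signal fitted against DMSO.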
# [5] = read-out: Tumor necrosis factor (Homo sapiens) (UniProt P01375); test: BSK_LPS_TNFa: BioMAP Diversity Plus: LPS Assay for Tumour Necrosis Factor alpha (TNFa) Biomarker Activity (AID 2283085); conditions: primary human HUVEC with PBMC; actives raise or lower the signal
# Method in brief: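 Read-out is ELISA of TNFa in primary human endothelial cell–PBMC co-cultures at 24 h after compound. Activity in either direction was fitted against DMSO.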
# [6] = read-out: Vascular cell adhesion molecule 1 (VCAM1), VCAM1 (gene 7412); test: BSK_LPS_VCAM1: BioMAP Diversity Plus: LPS Assay for Vascular cell adhesion molecule 1 (VCAM1) Biomarker Activity (AID 2283086); conditions: primary human HUVEC with PBMC; actives raise or lower the signal
# Method in brief: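 HUVEC + PBMC co-culture, LPS system; compound 24 h; VCAM-1 by ELISA; bidirectional fit vs DMSO control; parallel SRB (0.1%, TCA-fixed, 560 nm) for cytotoxicity.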
# CD38, CD38 (gene 952) = test: BSK_SAg_CD38: BioMAP Diversity Plus: SAg Assay for CD38 Biomarker Activity (AID 2283087); conditions: primary human HUVEC with PBMC; actives raise or lower the signal
# Method in brief: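 Human HUVEC plus PBMC co-culture stimulated with superantigen; CD38 measured by ELISA 24 h after chemical dosing. Fluorescence read-out, bidirectional fit against DMSO; cytotoxicity tracked in parallel by SRB and Alamar Blue.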
# CD40, CD40 (gene 958) = test: BSK_SAg_CD40: BioMAP Diversity Plus: SAg Assay for CD40 Biomarker Activity (AID 2283088); conditions: primary human HUVEC with PBMC; actives raise or lower the signal
# Method in brief: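 Endpoint derived by fitting increases or decreases versus DMSO controls. CD40 is detected by fluorescence ELISA in a human vascular co-culture of endothelium and PBMC at 24 h.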
# CD69, CD69 (gene 969) = test: BSK_SAg_CD69: BioMAP Diversity Plus: SAg Assay for CD69 Biomarker Activity (AID 2283089); conditions: primary human HUVEC with PBMC; actives raise or lower the signal;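 on AC50: cell surface CD69 protein quantified by ELISA with fluorescence detection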
# Method in brief: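 ELISA, fluorescence read-out: CD69 on human umbilical vein endothelial cell + PBMC co-culture, 24 h post-dosing. Gain or loss of signal fitted bidirectionally against DMSO baseline.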
# [7] = read-out: Monocyte Chemoattractant Protein-1 (MCP1), CCL2 (gene 6347); test: BSK_SAg_MCP1: BioMAP Diversity Plus: SAg Assay for Monocyte Chemoattractant Protein-1 (MCP1) Biomarker Activity (AID 2283090); conditions: primary human HUVEC with PBMC; actives raise or lower the signal
# Method in brief: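 MCP-1 levels in the endothelial–PBMC SAg co-culture were quantified by ELISA at 24 h post-dosing; both increases and decreases versus DMSO scored. Cytotoxicity monitored by SRB total protein in parallel cultures.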
# [8] = read-out: Monokine induced gamma interferon (MIG), CXCL9 (gene 4283); test: BSK_SAg_MIG: BioMAP Diversity Plus: SAg Assay for Monokine induced gamma interferon (MIG) Biomarker Activity (AID 2283092); conditions: primary human HUVEC with PBMC; actives raise or lower the signal
# Method in brief: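 ELISA readout of MIG/CXCL9; primary human umbilical vein endothelial cells co-cultured with peripheral blood mononuclear cells; 24 h post-dose; gain/loss fit vs DMSO baseline.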
# [9] = BSK_SAg_PBMCCytotoxicity: PBMC Cytotoxicity Assessment in the BioMAP Diversity Plus: SAg Assay (AID 2283093); conditions: primary human HUVEC with PBMC;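 further: PBMC viability measured as Alamar Blue reduction fluorescence at 546/580 nm; fitted both ways against DMSO so a hit may be loss or gain of signal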;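 on AC50: PBMC superantigen activated with SEB plus TSST-1 one hour after compound addition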
# Method in brief: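 Human umbilical vein endothelial cells co-cultured with PBMC; PBMC (75,000/well) pre-treated with compound 1 h, then activated with SEB and TSST-1 (20 ng/mL final each) for 90 h. Alamar Blue added 6 h, fluorescence 546/580 nm; bidirectional fit versus DMSO.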
# [10] = read-out: Interleukin-8 (IL8), CXCL8 (gene 3576); test: BSK_SAg_IL8: BioMAP Diversity Plus: SAg Assay for Interleukin-8 (IL8) Biomarker Activity (AID 2283094); conditions: primary human HUVEC with PBMC; actives raise or lower the signal
# Method in brief: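 ELISA read-out of IL-8 in a primary human vascular co-culture (umbilical vein endothelium plus PBMC), taken 24 h after compound addition. Values derive from bidirectional fits against DMSO negative controls.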
# [11] = BSK_SAg_Proliferation: Cell Proliferation Assessment in the BioMAP Diversity Plus: SAg Assay (AID 2283095); conditions: primary human HUVEC with PBMC;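 further: relative cell number as total protein by SRB absorbance in sub-confluent culture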
# Method in brief: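 Cells (endothelium plus PBMC, human primary) were dosed with chemical, cultured 96 h, fixed in 10% TCA and stained with 0.1% SRB. Absorbance at 560 nm gave relative protein, fitted bidirectionally relative to DMSO.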
# [12] = BSK_SAg_SRB: Viability Assessment in the BioMAP Diversity Plus: SAg Assay (AID 2283096); conditions: primary human HUVEC with PBMC;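 further: cells read one day after compound addition; hits may be either gain or loss of signal compared with DMSO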
# Method in brief: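 Endothelial/PBMC primary human co-culture; compound 24 h; fix 10% TCA, stain 0.1% SRB, A560; protein content as cytotoxicity proxy; bidirectional curve fit, DMSO = baseline.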
# [13] = target: human CYP19A1, CYP19A1 (gene 1588) (UniProt P11511); test: NVS_ADME_hCYP19A1: NovaScreen (NVS) CYP450-related Enzyme Activity (ADME) Assay for human CYP19A1 (AID 2283098; active means hit-call score of the fitted dose curve at least 0.9, where 1 is the maximum)
# human CYP19A1, CYP19A1 (gene 1588), sequence (P11511 whole entry, looked up): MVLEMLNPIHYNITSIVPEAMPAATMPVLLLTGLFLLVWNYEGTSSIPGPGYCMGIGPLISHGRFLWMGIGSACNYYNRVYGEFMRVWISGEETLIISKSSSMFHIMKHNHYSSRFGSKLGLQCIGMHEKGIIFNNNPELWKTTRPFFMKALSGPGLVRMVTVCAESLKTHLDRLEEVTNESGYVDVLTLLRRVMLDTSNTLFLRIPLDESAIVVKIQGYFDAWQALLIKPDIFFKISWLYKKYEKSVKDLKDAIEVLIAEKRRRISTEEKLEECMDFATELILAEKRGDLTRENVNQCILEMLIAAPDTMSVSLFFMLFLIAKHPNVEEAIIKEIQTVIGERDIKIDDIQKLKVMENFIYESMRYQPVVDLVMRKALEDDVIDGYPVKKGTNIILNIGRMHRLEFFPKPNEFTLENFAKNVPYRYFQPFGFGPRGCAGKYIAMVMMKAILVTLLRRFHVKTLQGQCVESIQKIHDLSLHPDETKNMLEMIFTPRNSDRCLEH
# Method in brief: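 Cell-free enzyme assay with recombinant protein and a specific fluorogenic substrate, read by fluorescence intensity 0.5 h after dosing. Primary screen ran in duplicate at 10 uM; actives were retested in concentration series. Loss of signal versus acetonitrile baseline.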
# [14] = target: human CYP1A1, CYP1A1 (gene 1543) (UniProt P04798); test: NVS_ADME_hCYP1A1: NovaScreen (NVS) CYP450-related Enzyme Activity (ADME) Assay for human CYP1A1 (AID 2283100; active means hit-call score of the fitted dose curve at least 0.9, where 1 is the maximum)
# human CYP1A1, CYP1A1 (gene 1543), sequence (P04798 whole entry, looked up): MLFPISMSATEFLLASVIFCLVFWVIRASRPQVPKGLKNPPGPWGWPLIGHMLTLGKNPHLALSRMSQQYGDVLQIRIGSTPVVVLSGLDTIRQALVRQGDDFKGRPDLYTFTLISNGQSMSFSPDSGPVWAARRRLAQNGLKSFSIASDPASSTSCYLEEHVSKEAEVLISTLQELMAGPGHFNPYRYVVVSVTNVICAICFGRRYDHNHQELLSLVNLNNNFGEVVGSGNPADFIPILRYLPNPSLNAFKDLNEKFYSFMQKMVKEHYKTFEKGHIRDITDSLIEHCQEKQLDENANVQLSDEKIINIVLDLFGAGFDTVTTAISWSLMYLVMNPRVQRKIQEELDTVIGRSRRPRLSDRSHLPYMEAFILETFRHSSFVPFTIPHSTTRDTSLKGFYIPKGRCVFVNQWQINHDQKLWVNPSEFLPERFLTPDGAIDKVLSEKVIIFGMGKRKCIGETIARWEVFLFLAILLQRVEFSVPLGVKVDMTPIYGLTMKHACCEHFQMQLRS
# Method in brief: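 Inhibition of recombinant CYP1A1 turnover was assessed fluorometrically in a biochemical format 1 h after compound exposure. Testing began at 10 uM in duplicate and progressed to concentration series reaching 20 uM, with on-plate positive and negative controls.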
# Tumor necrosis factor (Homo sapiens), sequence (P01375 whole entry, looked up): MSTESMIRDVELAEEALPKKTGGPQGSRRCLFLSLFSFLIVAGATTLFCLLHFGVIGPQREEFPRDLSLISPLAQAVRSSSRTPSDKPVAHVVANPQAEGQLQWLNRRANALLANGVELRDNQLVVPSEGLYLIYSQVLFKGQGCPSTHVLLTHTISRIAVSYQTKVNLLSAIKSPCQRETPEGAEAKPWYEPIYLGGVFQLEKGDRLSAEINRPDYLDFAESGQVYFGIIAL
compound,measurement,setting,value
O=C(N[C@@H](c1ccccc1)[C@@H]1CCCCN1)c1cccc(C(F)(F)F)c1Cl,AC50,[1],22.7 µM (active)
same,AC50,[2],4.91 µM (active)
same,outcome,[3],inactive
same,outcome,[4],inactive
same,outcome,[5],inactive
same,AC50,[6],20 µM (active)
same,AC50,"CD38, CD38 (gene 952)",20 µM (active)
same,AC50,"CD40, CD40 (gene 958)",20 µM (active)
same,AC50,"CD69, CD69 (gene 969)",20 µM (active)
same,AC50,[7],23.4 µM (active)
same,outcome,[8],inactive
same,AC50,[9],20 µM (active)
same,AC50,[10],14.3 µM (active)
same,AC50,[11],14.4 µM (active)
same,AC50,[12],26.5 µM (active)
same,outcome,[13],inactive
COC(=O)[C@H]1[C@H]2C[C@@H]3c4[nH]c5cc(OC)ccc5c4CCN3C[C@H]2C[C@@H](OC(=O)c2cc(OC)c(OC)c(OC)c2)[C@@H]1OC,AC50,[1],18.6 µM (active)
same,outcome,[2],inactive
same,AC50,[3],21.2 µM (active)
same,AC50,[4],7.64 µM (active)
same,AC50,[5],28.7 µM (active)
same,AC50,[6],12 µM (active)
same,AC50,"CD38, CD38 (gene 952)",25.7 µM (active)
same,AC50,"CD40, CD40 (gene 958)",26.6 µM (active)
same,AC50,[7],22.6 µM (active)
same,AC50,[8],24.5 µM (active)
same,AC50,[9],23.9 µM (active)
same,AC50,[12],25.9 µM (active)
same,outcome,[14],inactive
CC(=O)O[C@]1(C(C)=O)CC[C@H]2[C@@H]3C=C(Cl)C4=CC(=O)[C@@H]5C[C@@H]5[C@]4(C)[C@H]3CC[C@@]21C,outcome,[1],inactive
same,outcome,[2],inactive
same,outcome,[3],inactive
same,outcome,[4],inactive
same,outcome,[5],inactive
same,outcome,[6],inactive
same,outcome,"CD38, CD38 (gene 952)",inactive
same,AC50,"CD40, CD40 (gene 958)",30.1 µM (active)
same,AC50,"CD69, CD69 (gene 969)",30.5 µM (active)
same,outcome,[7],inactive
same,outcome,[8],inactive
same,outcome,[9],inactive
same,outcome,[10],inactive
same,AC50,[12],31.2 µM (active)
O=[Si]=O,outcome,[1],inactive
same,outcome,[2],inactive
same,outcome,[3],inactive
same,outcome,[4],inactive
same,outcome,[5],inactive
same,outcome,[6],inactive
same,outcome,"CD38, CD38 (gene 952)",inactive
same,outcome,"CD40, CD40 (gene 958)",inactive
same,outcome,"CD69, CD69 (gene 969)",inactive
same,outcome,[7],inactive
same,outcome,[8],inactive
same,outcome,[9],inactive
same,outcome,[10],inactive
same,outcome,[12],inactive
CCCCCCCCCC[N+](C)(C)[O-],outcome,[1],inactive
same,outcome,[2],inactive
same,outcome,[3],inactive
same,outcome,[4],inactive
same,outcome,[5],inactive
same,AC50,[6],35.5 µM (active)
same,outcome,"CD38, CD38 (gene 952)",inactive
same,outcome,"CD40, CD40 (gene 958)",inactive
same,outcome,"CD69, CD69 (gene 969)",inactive
same,outcome,[7],inactive
same,outcome,[8],inactive
same,outcome,[9],inactive
same,outcome,[10],inactive
same,outcome,[12],inactive
CSc1ccc(Oc2ccc(S(N)(=O)=O)cc2CN(C)C)cc1C,outcome,[1],inactive
same,outcome,[2],inactive
same,outcome,[3],inactive
same,outcome,[4],inactive
same,outcome,[5],inactive
same,outcome,[6],inactive
same,outcome,"CD38, CD38 (gene 952)",inactive
same,outcome,"CD40, CD40 (gene 958)",inactive
same,outcome,"CD69, CD69 (gene 969)",inactive
same,outcome,[7],inactive
same,outcome,[8],inactive
same,outcome,[9],inactive
same,outcome,[10],inactive
same,outcome,[12],inactive
